Compounds with a hit are over-represented: about 2.2% of the library has one in this group of screens.
IEC-6 cytotox – IEC-6 cytotoxicity, counter-screen for KLF5 inhibitors; luminescence viability; 290,000 compounds, 0.78% hits; inhibition, % at 5 µM; in the data active means inhibition above about 22%
APP transl inh – APP translation inhibition | SH-SY5Y APP 5'UTR-luciferase reporter, luminescence | inhibition, % at 2 µM | 190,000 compounds, 0.82% hits;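 active means inhibition above a set limit, derived from the sample mean plus 3 SD, cut at about 45% in these data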
aSyn UTR inh – MLPCN primary screen, SNCA 5' untranslated region. inhibition, % (tested at 7.5 µM). 300,000 compounds, 0.82% hits. alpha-synuclein 5'UTR reporter, inhibitor activity; in the data active means inhibition above about 60%;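 further: H4 neuroglioblastoma cells stably carrying SNCA 5'UTR luciferase fusion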
BaF3 tox – reduces parental Ba/F3 cell viability, JAK2V617F counter-screen | AID 1486 | 220,000 compounds, 1.1% hits | CellTiter-Glo ATP luminescence | inhibition, % at 5.6 µM;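 active means inhibition above a per-campaign cutoff, the mean inhibition of all tested compounds plus 3 SD, cut at about 27% in these data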
KLF5 inh – inhibitors of KLF5 expression. DLD-1 KLF5 promoter-luciferase reporter, luminescence. AID 1700. inhibition, % at 5 µM. 290,000 compounds, 0.23% hits;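 active means inhibition above a per-plate limit of that plate's mean compound inhibition plus 3 SD, cut at about 60% in these data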;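 further: higher means less KLF5 promoter-driven luciferase light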
Ba/F3 V617F tox – loss of viability in JAK2V617F-driven Ba/F3 cells; Ba/F3 EpoR-JAK2V617F viability, ATP luminescence; inhibition, % at 5.6 µM; 220,000 compounds, 1.1% hits; AID 1446;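 active means inhibition above the campaign mean plus 3 SD over all tested compounds, cut at about 24% in these data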;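 further: cytokine-independent growth of Ba/F3 cells driven by EpoR plus mutant JAK2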
Numbers stand for hits; i = inactive; nt = not tested or not shown.

SMILES | IEC-6 cytotox | APP transl inh | aSyn UTR inh | BaF3 tox | KLF5 inh | Ba/F3 V617F tox
COc1ccc(-n2c(-c3ccc(Cl)cc3)c[n+]3c2CCCCC3)cc1 | i | nt | i | 66 | i | 72
CCN(CC(=O)Nc1c(F)cccc1F)C(=O)/C=C/c1ccc(S(=O)(=O)N2CCCCCC2)cc1 | nt | nt | 78 | nt | nt | nt
CCC(=O)Nc1nc2ccccc2n1Cc1ccccc1Cl | i | nt | 72.3 | i | i | i
CCCCCN=C(N)N/N=C/c1c[nH]c2ccc(OC)cc12 | nt | nt | 108 | nt | nt | nt
O=C(OCc1ccccc1)N1CCCC1/C=C/CN1CCOCC1 (configuration not stated) | i | 63 | i | i | i | i
C=CCOc1c(Br)cc(/C=N/Nc2ccc(C(=O)O)cc2)cc1OCC | 39.4 | i | i | i | i | i
CC(C)(C)C(=O)NC(=S)Nc1ccccc1C(=O)Nc1ccccc1 | i | i | i | 95.3 | i | i
Cc1cc(O)c(C(C)C)cc1NC(=O)c1ccccc1Cl | i | 45 | i | i | i | i
COC(=O)c1ccc(-c2n[nH]c(=O)c3ccccc23)cc1 | i | i | i | i | i | i
Cn1c(Cl)c(/C=N/OC(=O)c2ccccc2Cl)c2ccccc21 | i | i | i | i | i | i
CC(=O)Nc1nc2cc3c(cc2s1)OCO3 | i | i | i | i | i | i
COc1cc(/C=N\NC(=O)CNC(=O)C2COc3ccccc3O2)ccc1O (configuration not stated) | i | i | i | i | i | i
COC(=O)c1[nH]c2c(c1C)C(=O)CC(c1ccc(OC)cc1)C2 (configuration not stated) | i | nt | i | nt | i | nt
C(#Cc1ccccc1)C[N+]1(CC#Cc2cccc3ccccc23)CCCC1 | i | i | i | 81.5 | i | 97.2
O=C(CC(NC(=O)C(F)(F)F)c1ccccc1)Nc1nnc(CCc2ccccc2)s1 (configuration not stated) | i | i | i | i | i | i
CN(CC1CCOCC1)C(=O)CC1C(=O)NCCN1Cc1ccc(F)c(F)c1 (configuration not stated) | i | nt | i | nt | i | nt
Cc1cccc(C)c1NC(=O)CNC(=O)C1CC(=O)N(Cc2ccccc2)C1 (configuration not stated) | nt | nt | i | nt | nt | nt
Cc1ccc(N(CCC#N)C(=O)COC(=O)c2ccccn2)cc1 | i | nt | i | nt | i | nt
O=C(CSc1nncn1-c1ccccc1)N1CCCC1 | i | nt | i | nt | i | nt
Cc1ccc(N2CC(C(=O)N3CCC(C(=O)Nc4nnc(C(C)(C)C)s4)CC3)CC2=O)cc1 (configuration not stated) | i | nt | i | nt | i | nt
CC(C)c1cc(C(=O)Nc2cc(Br)ccc2O)no1 | i | i | i | 29 | i | 27
CC1CCN(c2c(NCc3ccc(C(=O)N4CCc5ccccc54)cc3)c(=O)c2=O)CC1 | i | i | 88 | i | i | i
CC1(C)Cc2c(sc(NC(=O)COc3cccc4ccccc34)c2C#N)C(C)(C)N1 | i | nt | 72 | i | i | i
CC(C)(C)c1cc(C(c2cccnc2)N2CCN(CCO)CC2)cc(C(C)(C)C)c1O (configuration not stated) | i | 59 | i | i | i | i
COc1cc(C2C3=C(Nc4ncnn42)c2ccccc2CC3)cc(OC)c1OC (configuration not stated) | 95.5 | 95.0 | 82.6 | 90.2 | 78.0 | 93.2
SMILES | IEC-6 cytotox | APP transl inh | aSyn UTR inh | BaF3 tox | KLF5 inh | Ba/F3 V617F tox
COc1ccc(C(C(=O)NC2CCCCC2)N(C(=O)CCl)c2cccc(Cl)c2)cc1 (configuration not stated) | i | i | i | i | i | i
Oc1ccc(/C=N/Nc2ccc(Cl)nn2)c(O)c1O | i | nt | i | nt | i | nt
CCOC(=O)c1cc(-c2ccccc2)n(CCC(=O)N2CCN(c3ccccn3)CC2)c1C | i | i | i | i | i | i
Cc1c(C(=O)N/N=C/c2ccccc2)[nH]c2ccc(Cl)cc12 | i | 52 | i | i | i | i
CCCCCOc1ccc(Br)cc1CSC(=N)N | 49 | 63 | i | 47 | i | 60
CCN1C(=O)C(O)(C2COC(C)(C)CC2=O)c2ccccc21 (configuration not stated) | i | i | i | i | i | i
CN(C)CCCNc1cc(C(C)(C)C)nc2c(-c3ccc(Cl)cc3)cnn12 | i | nt | 108 | i | i | i
O=C1CN(S(=O)(=O)c2cccc(C(=O)O)c2)c2ccccc2N1 | i | nt | i | nt | i | nt
CN1CCN(Cc2nc3ccccc3c(=O)n2Cc2nc(-c3ccc4ccccc4c3)cs2)CC1 | i | i | i | i | i | 102
CC1C(=O)NN=C1C(=O)N/N=C/c1ccco1 (configuration not stated) | i | 72.0 | i | i | i | i
CCOC(=O)COc1ccc2ccccc2c1/C=C/[N+](=O)[O-] | i | 61.6 | i | i | i | i
N#CC[n+]1cc(-c2ccc(Cl)cc2)n2c1CCC2 | i | i | i | i | i | i

High-throughput results from PubChem BioAssay.
